Results from PubChem BioAssay AID1159580 (chemical genetic matrix, 2015).
The whole screen tested about 5,500 compounds, of which about 2,000 (36%) were called active. Another 18% or so got no clear call; they are omitted. No stated cut-off is given here; in the data, active means normalized growth mostly below about 0.91 (no sharp cut-off); inconclusive means no clear call, values can overlap the other calls; inactive means mostly above about 0.92. The list shows a part of the results.

Experiment: chemical genetic growth profiling, strain panel (AID 1159580);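 further: tested at 20 µM; growth read once vehicle control cultures reached saturation at 30 °C; 1 = growth at the plate median or of vehicle wells; lower values mean less growth of the strain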
Settings: growth OD

Measured: normalized growth

O=C(O)c1ccccc1O
inactive: S. cerevisiae deletion strains, locus YJR066W, strain TOR1, active compounds read low 0.951 | S. cerevisiae deletion strains, locus YJR075W, strain HOC1, active compounds read low 1.01 | S. cerevisiae deletion strains, locus YKL009W, strain mrt4, active compounds read low 1.05 | S. cerevisiae deletion strains, locus YKL068W, active compounds read low 0.982 | S. cerevisiae deletion strains, locus YKL085W, strain MDH1 (second series), active compounds read low 0.989 | S. cerevisiae deletion strains, locus YKL085W, strain MDH1, active compounds read low 0.989 | S. cerevisiae deletion strains, locus YKL160W, strain elf1, active compounds read low 0.971 | S. cerevisiae deletion strains, locus YKL190W, strain CNB1, active compounds read low 0.998 | S. cerevisiae deletion strains, locus YKR001C, strain vps1, active compounds read low 1.02 | S. cerevisiae deletion strains, locus YKR091W, strain srl3, active compounds read low 0.99 | S. cerevisiae deletion strains, locus YLL001W, strain dnm1, active compounds read low 0.97 | S. cerevisiae deletion strains, locus YLL026W, active compounds read low 0.991 | S. cerevisiae deletion strains, locus YLL041C, strain sdh2, active compounds read low 0.99 | S. cerevisiae deletion strains, locus YLR027C, strain aat2, active compounds read low 0.997 | S. cerevisiae deletion strains, locus YLR039C, strain RIC1, active compounds read low 0.978 | S. cerevisiae deletion strains, locus YLR058C, strain SHM2, active compounds read low 0.994 | S. cerevisiae deletion strains, locus YLR102C, strain apc9, active compounds read low 1.01 | S. cerevisiae deletion strains, locus YLR113W, strain HOG1, active compounds read low 0.987 | S. cerevisiae deletion strains, locus YLR221C, strain rsa3, active compounds read low 1 | S. cerevisiae deletion strains, locus YLR258W, strain gsy2, active compounds read low 0.979 | S. cerevisiae deletion strains, locus YLR262C, strain YPT6 (second series), active compounds read low 0.957 | S. cerevisiae deletion strains, locus YLR262C, strain YPT6, active compounds read low 0.973 | S. cerevisiae deletion strains, locus YLR268W, strain sec22, active compounds read low 1.04 | S. cerevisiae deletion strains, locus YLR320W, strain mms22, active compounds read low 1.03 | S. cerevisiae deletion strains, locus YLR330W, strain CHS5, active compounds read low 1 | S. cerevisiae deletion strains, locus YLR342W, strain FKS1 (second series), active compounds read low 1.01 | S. cerevisiae deletion strains, locus YLR342W, strain FKS1, active compounds read low 0.975 | S. cerevisiae deletion strains, locus YLR357W, strain rsc2, active compounds read low 0.956 | S. cerevisiae deletion strains, locus YLR370C, strain arc18, active compounds read low 0.988 | S. cerevisiae deletion strains, locus YLR371W, strain rom2, active compounds read low 1.01 | S. cerevisiae deletion strains, locus YLR384C, strain iki3, active compounds read low 0.96 | S. cerevisiae deletion strains, locus YLR418C, strain cdc73, active compounds read low 1.01 | S. cerevisiae deletion strains, locus YML016C, strain PPZ1, active compounds read low 1 | S. cerevisiae deletion strains, locus YML032C, strain rad52, active compounds read low 1.04 | S. cerevisiae deletion strains, locus YML120C, strain ndi1, active compounds read low 0.985 | S. cerevisiae deletion strains, locus YML124C, strain tub3, active compounds read low 1.01 | S. cerevisiae deletion strains, locus YMR058W, strain fet3, active compounds read low 0.998 | S. cerevisiae deletion strains, locus YMR078C, strain ctf18, active compounds read low 1.02 | S. cerevisiae deletion strains, locus YMR125W, strain sto1, active compounds read low 0.923 | S. cerevisiae deletion strains, locus YMR129W, active compounds read low 0.971 | S. cerevisiae deletion strains, locus YMR205C, strain PFK2, active compounds read low 0.985 | S. cerevisiae deletion strains, locus YMR223W, strain ubp8, active compounds read low 1.02 | S. cerevisiae deletion strains, locus YMR231W, strain pep5, active compounds read low 0.976 | S. cerevisiae deletion strains, locus YMR307W, strain GAS1, active compounds read low 0.965 | S. cerevisiae deletion strains, locus YNL067W, strain RPL9B, active compounds read low 0.998 | S. cerevisiae deletion strains, locus YNL071W, strain lat1, active compounds read low 0.986 | S. cerevisiae deletion strains, locus YNL153C, strain GIM3, active compounds read low 1.01 | S. cerevisiae deletion strains, locus YNL183C, strain NPR1, active compounds read low 0.951 | S. cerevisiae deletion strains, locus YNL209W, strain ssb2, active compounds read low 0.968 | S. cerevisiae deletion strains, locus YNL233W, strain BNI4, active compounds read low 1 | S. cerevisiae deletion strains, locus YNL248C, strain rpa49, active compounds read low 0.958 | S. cerevisiae deletion strains, locus YNL250W, strain rad50, active compounds read low 1 | S. cerevisiae deletion strains, locus YNL271C, strain bni1, active compounds read low 0.995 | S. cerevisiae deletion strains, locus YNL298W, strain CLA4, active compounds read low 1.02 | S. cerevisiae deletion strains, locus YNL307C, strain MCK1, active compounds read low 1.02 | S. cerevisiae deletion strains, locus YNL322C, strain KRE1 (second series), active compounds read low 0.974 | S. cerevisiae deletion strains, locus YNR049C, strain mso1, active compounds read low 0.979 | S. cerevisiae deletion strains, locus YNR052C, strain pop2, active compounds read low 1.02 | S. cerevisiae deletion strains, locus YOL006C, strain TOP1, active compounds read low 1.09 | S. cerevisiae deletion strains, locus YOL012C, strain htz1 1.01 | S. cerevisiae deletion strains, locus YOL147C, strain pex11, active compounds read low 1.01 | S. cerevisiae deletion strains, locus YOR001W, strain rrp6, active compounds read low 0.982 | S. cerevisiae deletion strains, locus YOR061W, strain CKA2, active compounds read low 0.999 | S. cerevisiae deletion strains, locus YOR069W, strain VPS5, active compounds read low 0.993 | S. cerevisiae deletion strains, locus YOR070C, strain gyp1, active compounds read low 0.982 | S. cerevisiae deletion strains, locus YOR080W, strain dia2, active compounds read low 0.983 | S. cerevisiae deletion strains, locus YOR083W, strain WHI5, active compounds read low 0.988 | S. cerevisiae deletion strains, locus YOR106W, strain vam3, active compounds read low 0.952 | S. cerevisiae deletion strains, locus YOR136W, strain idh2, active compounds read low 1.02 | S. cerevisiae deletion strains, locus YOR144C, strain elg1, active compounds read low 1.01 | S. cerevisiae deletion strains, locus YOR184W, strain ser1, active compounds read low 1.02 | S. cerevisiae deletion strains, locus YOR231W, strain MKK1, active compounds read low 0.98 | S. cerevisiae deletion strains, locus YOR265W, strain rbl2, active compounds read low 0.976 | S. cerevisiae deletion strains, locus YOR270C, strain vph1, active compounds read low 0.944 | S. cerevisiae deletion strains, locus YOR290C, strain snf2, active compounds read low 1 | S. cerevisiae deletion strains, locus YOR316C, strain cot1, active compounds read low 1.02 | S. cerevisiae deletion strains, locus YPL051W, strain arl3, active compounds read low 0.986 | S. cerevisiae deletion strains, locus YPL078C, strain atp4, active compounds read low 0.961 | S. cerevisiae deletion strains, locus YPL106C, strain sse1, active compounds read low 0.954 | S. cerevisiae deletion strains, locus YPL240C, strain hsp82, active compounds read low 0.976 | S. cerevisiae deletion strains, locus YPL256C, strain CLN2, active compounds read low 1.05 | S. cerevisiae deletion strains, locus YPR119W, strain clb2, active compounds read low 1.01 | S. cerevisiae deletion strains, locus YPR141C, strain kar3, active compounds read low 0.994 | S. cerevisiae deletion strains, locus YPR163C, strain tif3, active compounds read low 1.01 | S. cerevisiae deletion strains, locus YPR167C, strain met16, active compounds read low 1.01 | S. cerevisiae deletion strains, strain wtn01, active compounds read low 1.01 | S. cerevisiae strains, strain wild type, active compounds read low 0.999
